# In PubChem BioAssay AID1347420 (Sanford-Burnham Center for Chemical Genomics, 2020):
# The campaign covered roughly 1,300 compounds. About 980 (75%) were called active. Inconclusive results (about 4%) are left out. This is one part of the list. Unmarked numbers belong to inactive results.
# Molecular target: Sulfhydryl oxidase 1 (Homo sapiens) (UniProt O00391)
# Assay: inhibition of human sulfhydryl oxidase QSOX1 – biochemical, HyperBlu H2O2 luminescence, HTS, primary screen (AID 1347420); further: values above 100% were filed as inconclusive
# Settings: recombinant QSOX1, HyperBlu H2O2 luminescence; at 12.5 µM; hits give high values; active = any value above zero
# Sequence of Sulfhydryl oxidase 1 (Homo sapiens) (O00391 whole entry, looked up): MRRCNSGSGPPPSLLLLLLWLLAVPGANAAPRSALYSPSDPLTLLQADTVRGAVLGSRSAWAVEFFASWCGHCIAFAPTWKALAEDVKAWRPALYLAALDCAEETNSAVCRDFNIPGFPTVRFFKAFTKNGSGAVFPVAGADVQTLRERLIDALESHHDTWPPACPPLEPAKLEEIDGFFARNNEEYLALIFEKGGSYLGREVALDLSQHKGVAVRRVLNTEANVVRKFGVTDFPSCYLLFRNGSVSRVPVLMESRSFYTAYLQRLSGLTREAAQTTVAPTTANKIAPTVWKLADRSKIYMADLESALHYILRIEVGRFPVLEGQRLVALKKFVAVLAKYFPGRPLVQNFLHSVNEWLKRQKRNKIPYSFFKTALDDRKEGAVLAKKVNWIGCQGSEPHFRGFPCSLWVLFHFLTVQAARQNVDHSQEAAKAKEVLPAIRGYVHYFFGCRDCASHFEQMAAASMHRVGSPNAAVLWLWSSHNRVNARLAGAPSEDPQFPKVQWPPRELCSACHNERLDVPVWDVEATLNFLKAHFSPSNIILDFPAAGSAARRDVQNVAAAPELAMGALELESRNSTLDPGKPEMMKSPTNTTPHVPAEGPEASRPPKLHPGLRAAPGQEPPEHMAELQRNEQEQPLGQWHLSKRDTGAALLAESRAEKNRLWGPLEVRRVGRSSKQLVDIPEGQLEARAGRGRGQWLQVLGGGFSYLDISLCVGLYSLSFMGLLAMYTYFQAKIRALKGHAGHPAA
row,SMILES,inhibition
1,O=C(C1CCCCC1)N1CC(=O)N2CCc3ccccc3C2C1 (centres undefined),8% (active)
2,CNCCCN1c2ccccc2CCc2ccccc21,34.2% (active)
3,O=NN(CCCl)C(=O)NCCCl,10.3% (active)
4,OC[C@H]1O[C@@H](n2cnc3c(NC4CCCCC4)ncnc32)[C@H](O)[C@@H]1O,19.1% (active)
5,Nc1ccc2c3c(cccc13)C(=O)NC2=O,13.7% (active)
6,C#CCn1c(=O)c2c(ncn2C)n(C)c1=O,4% (active)
7,CC(C)Cc1ccc([C@H](C)C(=O)O)cc1,5.1% (active)
8,O=C(O)COCCN1CCN(C(c2ccccc2)c2ccc(Cl)cc2)CC1 (centres undefined),6.6% (active)
9,CC(C)C(=O)c1c(C(C)C)nn2ccccc12,12.7% (active)
10,NC(=O)CC[C@H](N)C(=O)O,1.7% (active)
11,CNCC(O)c1ccc(O)c(O)c1 (centres undefined),39.2% (active)
12,O=C(O)C1CCCNC1 (centres undefined),13.4% (active)
13,Cn1ccc2cc3c(cc21)CCN3C(=O)Nc1cccnc1,-4.6%
14,CC(C)NCC(O)c1cc(O)cc(O)c1 (centres undefined),8.3% (active)
15,N[C@@H](Cc1cnc[nH]1)C(=O)O,-5.8%
16,CC(=O)C(C)=O,5.7% (active)
17,CO/N=C(\C(=O)N[C@@H]1C(=O)N2C(C(=O)O)=C(COC(C)=O)CS[C@H]12)c1csc(N)n1,26.2% (active)
18,C[C@H](CS)C(=O)N1CCC[C@H]1C(=O)O,-8.3%
19,CCN1/C(=C/C(C)=O)Sc2ccc(OC)cc21,58.1% (active)
20,NC1C=CC=C(C(=O)O)C1 (centres undefined),21.6% (active)
21,Nc1ncnc2c1ncn2[C@@H]1O[C@H](COP(=O)(O)CP(=O)(O)OP(=O)(O)O)[C@H](O)C1O (some centres undefined),13.7% (active)
22,C[C@]12C=CC(=O)C=C1CC[C@@H]1C2=CC[C@]2(C)[C@@H](C(=O)CN3CCN(c4cc(N5CCCC5)nc(N5CCCC5)n4)CC3)CC[C@@H]12,21.5% (active)

row,SMILES,inhibition
1,N[C@@H](Cc1ccc(O)c(O)c1)C(=O)O,43.6% (active)
2,Nc1nc(Cl)nc2c1ncn2[C@@H]1O[C@H](CO)[C@H](O)C1O (some centres undefined),13.7% (active)
3,N[C@@H](Cn1ccc(=O)c(O)c1)C(=O)O,10.1% (active)
4,Nc1ccc(CCNc2ncnc3c2ncn3C2OC(CO)C(O)C2O)cc1 (centres undefined),36.3% (active)
5,OCCN1CCN(CCCN2c3ccccc3Sc3ccc(C(F)(F)F)cc32)CC1,92.8% (active)
6,O=C(O)C1CCCN(CCC=C(c2ccccc2)c2ccccc2)C1 (centres undefined),3.5% (active)
7,O=c1[nH]c2cc(Cl)ccc2c(O)c1-c1ccc(Oc2ccccc2)cc1,8.7% (active)
8,COc1ccccc1N1CCN(CCN(C(=O)C2CCCCC2)c2ccccn2)CC1,40.4% (active)
9,N=C(N)SCCN,-3.9%
10,O=C(O)/C=C/c1cnc[nH]1,10.6% (active)
11,O=[N+]([O-])c1cccc2c(Br)[nH]nc12,47.4% (active)
12,O=[N+]([O-])c1ccc2c(c1)S(=O)(=O)C=C2,39.1% (active)
13,c1ccc(C2CN3CCSC3=N2)cc1 (centres undefined),-12.3%
14,CC1CN(S(=O)(=O)c2cccc3cnccc23)CCN1 (centres undefined),4.9% (active)
15,O=C(O)/C=C/C(O)c1ccc(Cl)cc1 (centres undefined),-40.2%
16,Cc1cccc(C(=O)NCN2CCN(c3ccccc3C#N)CC2)c1,-17.3%
17,CN(C)S(=O)(=O)c1ccc2c(c1)/C(=C/c1cc3c([nH]1)CCCC3)C(=O)N2,52.1% (active)
18,COc1cc(C(O)CO)ccc1O (centres undefined),13.7% (active)
19,CN[C@H](CC(C)C)C(=O)N[C@H]1C(=O)N[C@@H](CC(N)=O)C(=O)N[C@H]2C(=O)N[C@H]3C(=O)N[C@H](C(=O)N[C@H](C(=O)O)c4cc(O)cc(O)c4-c4cc3ccc4O)[C@H](O)c3ccc(c(Cl)c3)Oc3cc2cc(c3O[C@@H]2O[C@H](CO)[C@@H](O)[C@H](O)[C@H]2O[C@H]2C[C@](C)(N)[C@H](O)[C@H](C)O2)Oc2ccc(cc2Cl)[C@H]1O,-8.2%
20,CC(C)NCC(O)COc1ccc(CCOCC2CC2)cc1 (centres undefined),11.4% (active)
21,COC(=O)C1=C(C)NC(C)=C([N+](=O)[O-])C1c1ccccc1C(F)(F)F (centres undefined),59.9% (active)
22,CC(=O)N[C@H]1[C@H]([C@H](O)[C@H](O)CO)OC(C(=O)O)=C[C@@H]1O,18.1% (active)

row,SMILES,inhibition
1,O=c1n(CCCN2CCN(c3cccc(Cl)c3)CC2)nc2ccccn12,45.2% (active)
2,N[C@H](C(=O)O)[C@H](O)C(=O)O,-0.9%
3,CN/C(=C\[N+](=O)[O-])NCCSCc1ccc(CN(C)C)o1,14.5% (active)
4,O=C(O)c1ccccc1Nc1cccc(OCc2ccc3ccccc3n2)c1,70.1% (active)
5,COc1ccc(/C=C/C(=O)Nc2ccccc2C(=O)O)cc1OC,4.9% (active)
6,NC(N)=NC(=O)c1nc(Cl)c(N2CCCCCC2)nc1N,24.3% (active)
7,COc1cc([C@@H]2c3cc4c(cc3[C@@H](O[C@@H]3O[C@@H]5CO[C@@H](C)O[C@H]5[C@H](O)[C@H]3O)[C@H]3COC(=O)[C@H]23)OCO4)cc(OC)c1O,31.7% (active)
8,c1ccc2c(c1)CC(N1CCN(c3cccc4c3OCCO4)CC1)C2,10.4% (active)
9,CC1=C(/C=C/C(C)=C/C=C/C(C)=C\C(=O)O)C(C)(C)CCC1,3.1% (active)
10,N[C@@H](Cc1ccc(O)c(I)c1)C(=O)O,14.8% (active)
11,Oc1ccc(O)cc1,14.7% (active)
12,COc1cc(OC)c(/C=C2/C(=O)Nc3ccccc32)c(OC)c1,44.2% (active)
13,Cc1cccc(C#Cc2ccccc2)n1,15.5% (active)
14,NC(CCCP(=O)(O)O)C(=O)O (centres undefined),4% (active)
15,COc1ccc2c(c1)c(CC(=O)O)c(C)n2C(=O)c1ccc(Cl)cc1,15.5% (active)
16,CC(C)OC(=O)C(C)(C)Oc1ccc(C(=O)c2ccc(Cl)cc2)cc1,1.9% (active)
17,Oc1ccc(/C=C/c2ccc(/C=C/c3ccc(O)cc3)c(Br)c2)cc1,-1.9%
18,N=C(N)c1ccc(OCCCCCOc2ccc(C(=N)N)cc2)cc1,14.9% (active)
19,NC[C@@H]1O[C@H](c2ccccc2)Cc2c1ccc(O)c2O,71.1% (active)
20,CCOC(=O)C12CC1/C(=N/O)c1ccccc1O2 (centres undefined),11.7% (active)
21,CNCCCC1c2ccccc2C=Cc2ccccc21,3.6% (active)
22,CN1CCN2c3ccccc3Cc3ccccc3C2C1 (centres undefined),9.7% (active)

row,SMILES,inhibition
1,C[C@H](Cc1ccccc1)Nc1ncnc2c1ncn2[C@@H]1O[C@H](CO)[C@H](O)C1O (some centres undefined),-5.3%
2,COc1cc2nc(N3CCCN(C)CC3)nc(NC3CCN(Cc4ccccc4)CC3)c2cc1OC,5.4% (active)
3,CN1CCC(=C2c3ccccc3CC(=O)c3sccc32)CC1,6.3% (active)
4,CCN(CC)CCOC(=O)C1(C2CCCCC2)CCCCC1,28.2% (active)
5,O=C1NC(=O)/C(=C/c2ccc3nccnc3c2)S1,5.7% (active)
6,c1ccc(-c2ccccn2)nc1,7.1% (active)
7,C=C[C@H]1CN2CC[C@@H]1C[C@H]2[C@@H](O)c1ccnc2ccc(OC)cc12,-2.4%
8,COc1ccc2c(c1OC)C(=O)O[C@@H]2[C@H]1c2c(cc3c(c2OC)OCO3)CCN1C,14.1% (active)
9,CCOC(=O)C1=C(C)NC(C)=C(C(=O)OCC)C1c1c(F)c(F)c(F)c(F)c1F,-4.7%
10,N[C@H](CCCP(=O)(O)O)C(=O)O,13.7% (active)
11,C=Cc1c(C)c2cc3[nH]c(cc4nc(cc5nc(cc1[nH]2)C(C)=C5CCC(=O)O)C(CCC(=O)O)=C4C)c(C)c3C=C,29.8% (active)
12,COc1ccc(C(=O)NCc2cccnc2)cc1C(=O)NCc1cccnc1,1.3% (active)
13,CCN(CC)CCOC(=O)c1ccc(N)cc1,-5.5%
14,O=C1NC(c2cccc([N+](=O)[O-])c2)=CCN1c1ccccc1O,24.8% (active)
15,N[C@@H](CC(=O)O)C(=O)O,20.6% (active)
16,CC(C)NCC(O)c1ccc(NS(C)(=O)=O)cc1 (centres undefined),4.1% (active)
17,O=c1cc(-c2ccc(O)cc2)oc2cc(O)cc(O)c12,88.8% (active)
18,CC1=C(C)C(=O)C(CCCCC#CCCCC#CCO)=C(C)C1=O,32.9% (active)
19,Nc1c2c(nc3ccccc13)CCCC2O (centres undefined),4% (active)
20,Cn1cnc2c1c(=O)[nH]c(=O)n2C,0%
21,COc1ccc2c(c1)CCC1C2CC[C@@]2(C)C1CC[C@@H]2NCCCCCCN1C(=O)CCC1=O (some centres undefined),8.2% (active)
22,O=C1NCC2(CCN(CCc3ccccc3)CC2)O1,10.5% (active)

row,SMILES,inhibition
1,NCCCS(=O)(=O)O,14.2% (active)
2,CC(CCc1ccccc1)NCC(O)c1ccc(O)c(C(N)=O)c1 (centres undefined),12.9% (active)
3,CC(CCc1ccc(O)cc1)NCCc1ccc(O)c(O)c1 (centres undefined),83.4% (active)
4,C=CC(N)CCC(=O)O (centres undefined),-9.5%
5,NC(N)=NC(N)=Nc1cccc(Cl)c1,25.1% (active)
6,Cc1nnc(SCC2=C(C(=O)O)N3C(=O)[C@@H](NC(=O)Cn4cnnn4)[C@H]3SC2)s1,10.4% (active)
7,O=C1Nc2ccc(I)cc2/C1=C/c1cc(Br)c(O)c(Br)c1,97.8% (active)
8,N#C/C(=C\c1ccc(O)c(O)c1)C(=O)c1ccc(O)c(O)c1,81.2% (active)
9,CC(C)C[C@H](NC(=O)[C@H](O)[C@H](N)Cc1ccccc1)C(=O)O,-3.8%
10,CCC(=O)c1ccc2c(c1)N(CCCN(C)C)c1ccccc1S2,96.5% (active)
11,Cc1cnc(C(=O)NCCc2ccc(S(=O)(=O)NC(=O)NC3CCCCC3)cc2)cn1,-6.9%
12,Nc1ncnc2nc(-c3ccc(N4CCOCC4)nc3)cc(-c3cccc(Br)c3)c12,-3%
13,CC(C)C[C@H](NC(=O)[C@@H](O)[C@H](N)Cc1ccccc1)C(=O)O,0.9% (active)
14,CN1C2CCCC1CC(NC(=O)c1nn(C)c3ccccc13)C2 (centres undefined),8.4% (active)
15,COc1cc(/C=C(\C#N)C(=O)Nc2nnc(C(F)(F)F)s2)ccc1OCc1ccc(C(F)(F)F)cc1C(F)(F)F,-0.4%
16,Cc1cc(C(C)(C)C)cc(C)c1CC1=NCCN1,5% (active)
17,O=c1cc(-c2ccccc2)[nH]c2nc(Cl)ccc12,2.9% (active)
18,CC1(C)NC(=O)N(c2ccc([N+](=O)[O-])c(C(F)(F)F)c2)C1=O,-8.3%
19,C=CCN1CCc2cc(O)c(O)cc2C(c2ccccc2)C1 (centres undefined),76.8% (active)
20,Cc1nc(N=NC2=[C+]C3=C(C=C([N+](=O)[O-])[C+]=C3S(=O)(=O)[O-])C(S(=O)(=O)[O-])=[C+]2)c(COP(=O)([O-])O)c(C=O)c1O,53.8% (active)
21,N[C@H]1CONC1=O,3.7% (active)
